Data as given in PubChem BioAssay (NCATS).
Inconclusive results are not listed. Activity calls are given as the source filed them. Calls follow the shape of the dose curve; as a rule, active = well fitted inhibition curve with a large enough effect; inconclusive = small, poorly fitted or top-dose-only effect; inactive = flat fitted curve, though single readings scatter. *1 amine or outer side, *2 acyl side, *3 side chain or, on linkers, in order; H or OH if unused. Where a SMILES comes first, the peptide text is derived from it. Bridges are numbered along the chain shown (N, C = ends). [ ]: non-standard residue; d: D form. The star is where a group is joined. ξ: configuration not given here. ξhTyr(3S-OH,4S-OH,3'-OSO3H) = NC(C(=O)O)[C@H](O)[C@@H](O)c1ccc(O)c(OS(=O)(=O)O)c1; Orn(4R-OH,5R-OH) = O=C([C@H](C[C@@H](O)[C@@H](O)N[*:3])N[*:1])[*:2]; X2 = CCCCCOc1ccc(-c2cc(-c3ccc(C(=O)*)cc3)no2)cc1; X3 = C[C@H]1CN([*:1])C(C(=O)[*:2])[C@H]1O; ξGln(3R-OH) = NC(=O)C[C@@H](O)C(N)C(=O)O; ξPro(4R-OH) = O=C(O)C1C[C@@H](O)CN1; ξThr(3R) = C[C@@H](O)C(N)C(=O)O

What was measured:
CRL-7250 = normal cell line; assay: Cytotoxic Profiling of Annotated Libraries Using Quantitative High-Throughput Screening (AID 1296008); details: Five cell lines viability, CellTiter-Glo ATP luminescence, 48-72 h; max response: stronger effect = lower value; as to max response: % is scaled to controls: 0 for no effect and ±100 for the full control effect
Summary of the method: (§1)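 Cytotoxicity was measured as CellTiter-Glo ATP luminescence, read after 10 min at room temperature. Compound treatment of the cells lasted 48 or 72 hr at 37 degrees Celsius in a qHTS format.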

HEK293 = assay: as above; details: Five cell lines viability, CellTiter-Glo ATP luminescence, 48-72 h; max response: stronger effect = lower value
Summary of the method: as §1

HaCat [1] = assay: as above; details: Five cell lines viability, CellTiter-Glo ATP luminescence, 48-72 h; max response: stronger effect = lower value
Summary of the method: as §1

KB-3-1 = assay: as above; details: Five cell lines viability, CellTiter-Glo ATP luminescence, 48-72 h; max response: stronger effect = lower value
Summary of the method: as §1

NIH3T3 = assay: as above; details: Five cell lines viability, CellTiter-Glo ATP luminescence, 48-72 h; max response: stronger effect = lower value
Summary of the method: as §1

HACAT [2] = assay: qHTS assay to identify novel small-molecules to repurpose for Merkel cell carcinoma treatment (AID 1296009); details: MCC and control cell lines, CellTiter-Glo viability, 72 h; at 44.8 µM (top of the series) unless noted
Summary of the method: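 Cell viability measured by CellTiter-Glo following 72 hr compound treatment at 37 degree celsius, with NPC and MIPE libraries tested in 8- and 11-point concentration series.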

Measured: max response
Also: nearly all actives have a fitted effect of over 60% in size.

CSC(=O)OCC1=C[C@@H]2OC(=O)C3=CO[C@@H](O[C@@H]4O[C@H](CO)[C@@H](O)[C@H](O)[C@H]4O)[C@H]1[C@@H]32
inactive: CRL-7250 -1.2% | HEK293 -0.187% | HaCat [1] | KB-3-1 | NIH3T3 1.53% | HACAT [2] inactive [at 17.4 µM]

CC1=CC(=O)CC(C)(C)[C@@]1(O)/C=C/C(C)O[C@@H]1O[C@H](CO)[C@@H](O)[C@H](O)[C@H]1O (stereo partly specified)
inactive: CRL-7250 -4.8% | HEK293 -13.1% | HaCat [1] | KB-3-1 | NIH3T3 | HACAT [2] inactive [at 17.4 µM]

C[C@]1(C2CCCC2)Cc2cc(OCC(=O)O)c(Cl)c(Cl)c2C1=O
inactive: CRL-7250 3.09% | HEK293 3.25% | HaCat [1] | KB-3-1 | NIH3T3 4.03% | HACAT [2]

CC(=O)/C=C/C1(O)C(C)(C)CC(O)CC1(C)O (stereo unspecified)
inactive: CRL-7250 -6.38% | HEK293 -4.83% | HaCat [1] | KB-3-1 | NIH3T3 | HACAT [2]

CC1C(O)C(O)C2C(C(=O)OCCc3ccc(O)cc3)=COC(O[C@@H]3O[C@H](CO)[C@@H](O)[C@H](O)[C@H]3O)C12 (stereo partly specified)
inactive: CRL-7250 | HEK293 -0.685% | HaCat [1] | KB-3-1 -9.14% | NIH3T3 2.97% | HACAT [2] inactive [at 17.4 µM]

COc1cc(O)cc(O[C@@H]2O[C@H](CO)[C@@H](O[C@@H]3OC[C@](O)(CO)[C@H]3O)[C@H](O)[C@H]2O)c1OC
inactive: CRL-7250 2.5% | HEK293 -4.25% | HaCat [1] | KB-3-1 | NIH3T3 2.33% | HACAT [2] inactive [at 17.4 µM]

C=C1C[C@]23C[C@@]1(O)CC[C@H]2[C@@]12C=C[C@H](O)[C@@](C)(C(=O)O1)[C@H]2[C@@H]3C(=O)O
inactive: CRL-7250 0.765% | HEK293 -0.839% | HaCat [1] | KB-3-1 7.38% | NIH3T3 2.3% | HACAT [2]

COC(=O)[C@@H](NC(=O)[C@H](CC(C)C)NC(=O)N(Cc1ccccc1)C[C@@H](O)[C@H](Cc1ccccc1)NC(=O)OC(C)(C)C)C(C)C
inactive: CRL-7250 | HEK293 0.117% | HaCat [1] | KB-3-1 -5.6% | NIH3T3 -6.39% | HACAT [2] inactive [at 9.27 µM]

CC1CCC2(C(=O)OC3OC(CO)C(O)C(O)C3O)CCC3(C)C(=CCC4C5(C)CCC(O)C(C)(CO)C5CCC43C)C2C1(C)O (stereo unspecified)
inactive: CRL-7250 | HEK293 -1.85% | HaCat [1] | KB-3-1 | NIH3T3 | HACAT [2] inactive [at 17.4 µM]

CC(=O)c1c(C)cccc1O[C@@H]1O[C@H](CO)[C@@H](O)[C@H](O)[C@H]1O
inactive: CRL-7250 1.88% | HEK293 -3.42% | HaCat [1] | KB-3-1 7.75% | NIH3T3 | HACAT [2]

C[C@@H]1O[C@@H](O[C@H]2[C@H](O[C@H]3[C@H](O[C@H]4CC[C@@]5(C)C(CC[C@]6(C)C5CC=C5[C@@H]7CC(C)(C)CC(=O)[C@]7(C)CC[C@]56C)[C@@]4(C)CO)O[C@H](C(=O)O)[C@@H](O)[C@@H]3O)O[C@H](CO)[C@H](O)[C@@H]2O)[C@H](O)[C@H](O)[C@H]1O (stereo partly specified)
inactive: CRL-7250 -2.01% | HEK293 -1.03% | HaCat [1] | KB-3-1 | NIH3T3 0.221% | HACAT [2] inactive [at 9.27 µM]

CC1(C)CC[C@]2(C(=O)O[C@@H]3O[C@H](CO)[C@@H](O)[C@H](O)[C@H]3O)CC[C@]3(C)C(=CCC4[C@@]5(C)CC[C@H](O[C@@H]6O[C@H](C(=O)O)[C@@H](O)[C@H](O)[C@H]6OC6OC(CO)C(O)C(O)C6O)C(C)(C)C5CC[C@]43C)[C@@H]2C1 (stereo partly specified)
inactive: CRL-7250 3.56% | HEK293 -12.1% | HaCat [1] | KB-3-1 | NIH3T3 | HACAT [2] inactive [at 9.27 µM]

OC[C@H]1O[C@@H](OC[C@H]2O[C@@H](OCc3ccccc3)[C@H](O)[C@@H](O)[C@@H]2O)[C@H](O)[C@@H](O)[C@@H]1O
inactive: CRL-7250 | HEK293 -4.26% | HaCat [1] | KB-3-1 | NIH3T3 -6.32% | HACAT [2] inactive [at 17.4 µM]

C/C=C(\C)C(=O)O[C@H]1C=CC(=O)O[C@H]1/C=C/[C@H](O)[C@@H](C)O
inactive: CRL-7250 4.14% | HEK293 -103% | HaCat [1] | KB-3-1 | NIH3T3 -1.43% | HACAT [2]

CCCCCOc1ccc(-c2cc(-c3ccc(C(=O)N[C@H]4C[C@@H](O)[C@@H](O)NC(=O)C5[C@@H](O)[C@@H](C)CN5C(=O)C([C@H](O)CC(N)=O)NC(=O)C([C@H](O)[C@@H](O)c5ccc(O)c(OS(=O)(=O)O)c5)NC(=O)C5C[C@@H](O)CN5C(=O)C([C@@H](C)O)NC4=O)cc3)no2)cc1 (stereo partly drawn) (X2-[Orn(4R-OH,5R-OH)][ξThr(3R)][ξPro(4R-OH)][ξhTyr(3S-OH,4S-OH,3'-OSO3H)][ξGln(3R-OH)][X3]; lactam 1-C)
inactive: CRL-7250 | HEK293 -7.85% | HaCat [1] | KB-3-1 | NIH3T3 3.77% | HACAT [2] inactive [at 17.4 µM]

CC(C)=CCC/C(C)=C/CO[C@@H]1O[C@H](CO[C@@H]2O[C@@H](CO)[C@H](O)[C@H]2O)[C@@H](O)[C@H](O)[C@H]1O
inactive: CRL-7250 -10.8% | HEK293 -7.37% | HaCat [1] | KB-3-1 | NIH3T3 | HACAT [2] inactive [at 17.4 µM]
